# Laboratory results published in PubChem BioAssay (NCATS).
# Results filed as inconclusive are left out. Where a call stands in place of a potency, no number is given. Calls of active or inactive are those of the source. Calls follow the shape of the dose curve; as a rule, active = well fitted activation curve with a large enough effect; inconclusive = small, poorly fitted or top-dose-only effect; inactive = flat fitted curve, though single readings scatter. Where a SMILES comes first, the peptide text is derived from it. Bridges are numbered along the chain shown (N, C = ends). [ ]: non-standard residue; d: D form. The star is where a group is joined. AFC = O=c1cc(C(F)(F)F)c2ccc(N*)cc2o1; X1 = CCC(C)C(N)C1=NC(C(=O)*)CS1; PhLac = O=C(O)[CH](O)Cc1ccccc1; NMeV = CN[CH](C(=O)O)C(C)C; dOrn = NCCC[C@@H](N)C(=O)O
# Test: Primary redox qHTS assay for identification of artifact compounds. (AID 1845223)
# Conditions: Amplex Red/HRP redox cycling with DTT, fluorescence; series mostly up to 53.8 µM
# Summary of the method: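 Redox-cycling detection via DTT (250 uM final) oxidation coupled to Amplex Red (25 uM)/HRP (250 mU/mL) in HBSS. 15 min preincubation plus 30 min after DTT, room temperature. Ex/Em 525/598 nm; 4-parameter Hill fit against DMSO and 10 uM DA3003.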
# Potency is read from the fitted curve at half-maximal effect.
SMILES,Potency,redox activity (% of DA3003)
COc1ccc2c(c1)O[C@H](O[C@@H]1O[C@H](CO)[C@@H](O)[C@H](O)[C@H]1O)C(=O)N2,inactive,
CCC(C)C(=O)O[C@@H]1[C@@H](O)[C@@H](O[C@H]2O[C@H](CO)[C@@H](O)[C@H](O)[C@H]2O)O[C@H](CO)[C@H]1O (some centres undefined),inactive,
CO[C@@H]1COCC[C@@H]1N[C@@H]1CC[C@@](C(=O)N2CCc3ncc(C(F)(F)F)cc3C2)(C(C)C)C1,inactive,
CCC(C)C(N)C1=NC(C(=O)N[C@@H](CC(C)C)C(=O)N[C@H](CCC(=O)O)C(=O)N[C@H](C(=O)N[C@H]2CCCCNC(=O)[C@H](CC(N)=O)NC(=O)[C@@H](CC(=O)O)NC(=O)[C@H](Cc3cnc[nH]3)NC(=O)[C@@H](Cc3ccccc3)NC(=O)[C@H]([C@@H](C)CC)NC(=O)[C@@H](CCCN)NC2=O)[C@@H](C)CC)CS1 (some centres undefined) (X1-L[dE]IK[dOrn]I[dF]H[dD]N; lactam 4-C),inactive,
CC(=O)N[C@@H](CC(C)C)C(=O)N[C@@H](CCC(=O)O)C(=O)N[C@@H](CCC(=O)O)C(=O)N[C@@H](CC(=O)O)C(=O)Nc1ccc2c(C(F)(F)F)cc(=O)oc2c1 (Ac-LEED-{AFC}),inactive,
Oc1ccc([C@H]2COc3cc(O)ccc3C2)cc1,inactive,
Cc1cc(C)c(S(=O)(=O)N(Cc2ccc(-c3cccc(S(C)(=O)=O)c3)cc2)Cc2ccc(C(F)(F)F)o2)c(C)c1,inactive,
CC(=O)N1c2ccccc2C2(O)CC3C(=O)NC(CC(C)C)C(=O)N3C12 (centres undefined),inactive,
C=C[C@H]1[C@H](O[C@@H]2O[C@H](CO[C@@H]3OC[C@](O)(CO)[C@H]3O)[C@@H](O)[C@H](O)[C@H]2O)OC=C2C(=O)OCC[C@H]21,3.27 µM (active),
Nc1ccn([C@@H]2C(F)=C(CO)[C@@H](O)[C@H]2O)c(=O)n1,inactive,
N#Cc1ccc2[nH]c(O)c(-c3ccc(CN4CCOCC4)cn3)c2c1,inactive,
CCC(=O)O[C@]1(C(=O)CCl)[C@@H](C)C[C@H]2[C@@H]3C[C@H](F)C4=CC(=O)C=C[C@]4(C)[C@@]3(F)[C@@H](O)C[C@@]21C,inactive,
COc1cc(N2CCC(O)CC2)ccc1Nc1cc(Nc2ccccc2S(=O)(=O)C(C)C)c2cc[nH]c2n1,inactive,
COc1cc(NC(=O)c2ccccn2)ccc1Cl,inactive,
CC1=C2C(=O)O[C@@H](c3ccoc3)[C@]2(C)CCC1,inactive,
Clc1ccc2c(c1)C1=NCCN1c1c(-c3noc(C4CC4)n3)ncn1-2,inactive,
CC(CCC1C(C(=O)O)=CC(=O)CC1(C)C)O[C@@H]1O[C@H](CO)[C@@H](O)[C@H](O)[C@H]1O (some centres undefined),inactive,
COc1c(C)c2c(c(O)c1C/C=C(\C)CC/C=C(\C)CCC(=O)O)C(=O)OC2,inactive,
C[C@@H]1O[C@@H](O[C@H]2[C@H](OC(C#N)c3ccc(O)cc3)O[C@H](CO)[C@@H](O)[C@@H]2O)[C@H](O)[C@H](O)[C@H]1O (some centres undefined),inactive,
CC(C)(C)c1cc(CN2CCN(CC(O)c3ccc(Cl)cc3)CC2)cc(C(C)(C)C)c1O (centres undefined),inactive,

SMILES,Potency,redox activity (% of DA3003)
C=CC(C)(O)CC/C=C(/C)C(=O)OC1C(OC2OCC(OC3OC(CO)C(O)C(O)C3O)C(OC3OCC(O)C(OC4OC(C)C(O)C(O)C4O)C3O)C2O)COC(OC(=O)C23CCC(C)(C)CC2C2=CCC4C5(C)CCC(OC6OC(CO)C(OC7OC(CO)C(O)C(OC8OCC(O)C(O)C8O)C7O)C(O)C6O)C(C)(C)C5CCC4(C)C2(C)CC3O)C1O (centres undefined),,3.8% [at 6.41 µM] (inactive)
COc1cc(C2Oc3c(OC)cc(/C=C/C(=O)OC[C@H]4O[C@@H](OC(C)(C)C(=O)O)[C@H](O)[C@@H](O)[C@@H]4O)cc3C2CO)ccc1O (some centres undefined),inactive,
C=C(C)[C@H]1C[C@@H](O)C(=C)CC[C@@H](O)C(=C)[C@@H](O)C1,inactive,
COc1cc(O[C@@H]2O[C@H](CO)[C@@H](O)[C@H](O)[C@H]2O)c(CCC(=O)OC[C@H]2O[C@@H](Oc3cc(OC)c(C4OC(=O)C(C)(O)C4O)cc3CCC(=O)O)[C@H](O)[C@@H](O)[C@@H]2O)cc1C1OC(=O)C(C)(O)C1O (some centres undefined),,-16.2% [at 11.5 µM] (inactive)
CC(C)C(C(=O)N1CCCC1C(=O)O)N(C)C(=O)C(O)Cc1ccccc1 (centres undefined) (H-[PhLac]-[NMeV]-Pro-OH; configuration not given here),inactive,
CC1(C)C(=O)C(C)(C)c2cc(C(=O)Nc3ccc(C(=O)O)cc3)ccc21,inactive,
CC1(C)CC2C3=CCC4C5(C)CCC(OC6OC(CO)C(O)C(OC7OC(CO)C(O)C(OC8OC(CO)C(O)C(OC9OC(COC%10OC(CO)C(O)C(O)C%10O)C(O)C(O)C9O)C8O)C7O)C6O)C(C)(C)C5CCC4(C)C3(C)CCC2(C(=O)O)CC1O (centres undefined),,10.1% [at 11.5 µM] (inactive)
CC1CCC2C(C)(C)CC(C)(CO)C2(O)C1C(=O)O (centres undefined),inactive,
CCCCCCc1cccc(NC(=O)[C@H](N)CCP(=O)(O)O)c1,,-3.89% [at 11.5 µM] (inactive)
NC(Cc1c[nH]c2ccccc12)C(=O)NC(CCC(=O)O)C(=O)O (centres undefined),inactive,
CC1=C(CC(=O)O)c2cc(F)ccc2C1=Cc1ccc(S(C)(=O)=O)cc1,inactive,
O=c1c2ccccc2nc2n1CCC2O (centres undefined),inactive,
C=CC1(C)C=C2C(=O)CC3C(C)(C)CCCC3(C(=O)O)C2(O)CC1 (centres undefined),inactive,
COC(=O)C1=CO[C@@H](O[C@@H]2O[C@H](CO)[C@@H](O)[C@H](O)[C@H]2O)[C@@H]2[C@@](C)(O)[C@@H](O)C[C@]12O,inactive,
CC(C)(O)c1ccc2c(c1)C(=O)CC1[C@](C)(CO)CCC[C@]21C (some centres undefined),inactive,
COc1cc(C)c(C(=O)O[C@H]2[C@@H](O)[C@H](n3ccc(=O)[nH]c3=O)O[C@@H]2CO)c(OC)c1,inactive,
CCOc1nc2cccc(C(=O)O)c2n1Cc1ccc(-c2ccccc2-c2noc(=O)[nH]2)cc1,inactive,
O=C1N(CC2CCCCN2)CCN1c1ccccc1 (centres undefined),inactive,
CC1(C)CC(=O)N(CCCCN2CCN(c3ncccn3)CC2)C(=O)C1,inactive,
